Source: PubChem BioAssay

Target: Homeobox protein Hox-A13 (Mus musculus) (UniProt Q62424)
Test: disruptors of Hoxa13 oligonucleotide interaction – biochemical, fluorescence polarization, labeled oligonucleotide, primary screen (AID 1185)
Conditions: Hoxa13:DNA binding, 15 min, higher = more signal, called active from +8 up or from −8 down

Chain of Homeobox protein Hox-A13 (Mus musculus) (Q62424 whole entry, looked up): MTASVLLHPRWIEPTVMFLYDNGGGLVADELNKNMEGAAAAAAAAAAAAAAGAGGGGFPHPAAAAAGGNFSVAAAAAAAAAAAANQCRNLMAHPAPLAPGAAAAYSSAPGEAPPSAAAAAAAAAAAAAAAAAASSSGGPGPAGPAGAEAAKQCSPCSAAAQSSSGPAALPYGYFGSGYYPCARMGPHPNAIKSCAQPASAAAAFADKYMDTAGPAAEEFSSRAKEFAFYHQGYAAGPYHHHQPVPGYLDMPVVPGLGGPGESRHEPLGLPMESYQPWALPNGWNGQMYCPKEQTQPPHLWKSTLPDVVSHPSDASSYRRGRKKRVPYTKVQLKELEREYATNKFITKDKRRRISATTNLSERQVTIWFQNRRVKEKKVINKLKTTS

z-score, inactive:
CC(CCN1CCCCc2nc(C)c(C)cc21)=NO[C@H](C)c1cn([C@@H]2COC[C@H]2O)nn1 -1.36, CC(C)[C@H](NC(=O)OC(C)(C)C)[C@@H](O)CC(=O)C(C)(C)C -0.092, COC(=O)CC=C[C@@H](C)[C@@H](C=NOC[C@@H](O)COCc1ccco1)NS(=O)(=O)c1ccc(C)cc1 -3.79, CCN1C(=O)[C@H]2[C@H]3[C@H](O)[C@H](O)CC(=NOC[C@@H](O)COCc4ccco4)[C@H]3CC[C@H]2C1=O 0.366, CCN1C(=O)[C@H]2[C@H]3[C@H](O)[C@H](O)CC(=NOCC[C@@H]4C=C[C@H](OC(C)=O)[C@@H](COC(C)=O)O4)[C@@H]3CC[C@H]2C1=O -1.8, CCOC(=O)[C@H](Cc1ccccc1)NC(=O)CCC1CC(OC(=O)NCc2ccc3c(c2)OCO3)CC2(CCCC(COC(=O)NCCOc3ccccc3)O2)O1 (stereo partly specified) -0.985, C[C@H]1CC[C@H]2C(=O)N[C@H](Cc3ccccc3)C(=O)N2[C@@H]1c1ccccc1 -0.879, CC(CCC(=O)OC[C@H]1O[C@H](C#Cc2ccccc2)C=C[C@@H]1Oc1ccc(C)cc1)=NOC(C)CN1CCCCc2nc(C)c(C)cc21 (stereo partly specified) -2.02, CC(CCC(=O)OC[C@H]1O[C@H](C#Cc2ccccc2)C=C[C@@H]1Oc1ccc(C)cc1)=NO[C@H](C)c1cn([C@@H]2COC[C@H]2O)nn1 -4.04, CCN1C(=O)[C@H]2[C@@H]3C(=CC[C@H]2C1=O)C(=O)[C@H]1O[C@H]1[C@H]3O -6.04, CCO[C@H](c1cc(OC)cc([N+](=O)[O-])c1OC)[C@H](C)[C@@H](OC)[C@H](C)C=CCC(=O)OC -0.256, CCOC(=O)CCN1C(=O)[C@H]2[C@H]3[C@H](O)[C@H](O)CC(=NNC(=O)OCC)[C@H]3CC[C@H]2C1=O -4.5, CC(C)=CCCC(C)=CCON=C1C[C@@H](O)[C@@H](O)[C@@H]2[C@@H]3C(=O)N(C4CCCCC4)C(=O)[C@@H]3CC[C@H]12 -0.469, CCOC(=O)CCN1C(=O)[C@H]2[C@H]3[C@H](O)[C@H](O)CC(=NOCC=C(C)CCC=C(C)C)[C@@H]3CC[C@H]2C1=O -1.21, COc1cccc([C@H]2Oc3ccc(OC)cc3C(=NOCC[C@@H]3C=C[C@H](OC(C)=O)[C@@H](COC(C)=O)O3)[C@@H]2O)c1 -5.39, CC(C)(C)N1C(=O)[C@H]2[C@H]3[C@H](O)[C@H](O)CC(=NOC[C@@H](O)COCc4ccco4)[C@H]3CC[C@H]2C1=O 0.976, CCc1cc2c(nc1CC)CCN(CCC(C)=NO[C@@H]1O[C@H](COC(C)=O)[C@@H](OC(C)=O)[C@H](OC(C)=O)[C@H]1OC(C)=O)C2 -4.79, CO[C@H]1COC(=O)CC=C[C@H](C)[C@H](OC)COC(=O)[C@@H](C)NC(=O)CC=C[C@@H]1C -0.75, O=C1[C@H]2[C@H]3[C@H](O)[C@H](O)CC(=NO[C@@H]4O[C@H](CO)[C@@H](O)[C@H](O)[C@H]4O)[C@H]3CC[C@H]2C(=O)N1C[C@@H]1CCCO1 0.594, CC(=O)OC[C@H]1O[C@@H](ON=C(C)C)[C@H](OC(C)=O)[C@@H](OC(C)=O)[C@@H]1OC(C)=O -0.383, O=C1[C@H]2[C@H]3[C@H](O)[C@H](O)CC(=NO[C@@H]4O[C@H](CO)[C@@H](O)[C@H](O)[C@H]4O)[C@@H]3CC[C@H]2C(=O)N1C1CCCCC1 0.719, CC(C)CON=C1C[C@@H](O)[C@@H](O)[C@@H]2[C@@H]3C(=O)N(Cc4ccccc4)C(=O)[C@@H]3CC[C@H]12 -2.34, CC(CCN1CCCc2nc(C)c(C)cc21)=NOC[C@@H](C)[C@H](OCc1ccccc1)C(C)C -3.09, C[C@@H]1CC[C@H]2C(=O)OC(CN3C(=O)c4ccccc4C3=O)CN2[C@H]1c1ccc(Br)cc1 (stereo partly specified) -0.956, O=C1[C@H]2[C@H]3[C@H](O)[C@H](O)CC(=NOC[C@@H](O)COCc4ccco4)[C@@H]3CC[C@H]2C(=O)N1Cc1ccccc1 -2.98, CC(=O)OC[C@H]1O[C@H](CC=NOC(C)CN2CCCc3nc(C)c(C)cc32)C=C[C@@H]1OC(C)=O (stereo partly specified) -6.1, CC1(C)O[C@H]2OC([C@H](O)CON3C(=O)c4ccccc4C3=O)[C@H](O)[C@H]2O1 (stereo partly specified) 0.366, COC(=O)CC=C[C@@H](C)[C@@H](C=NOC(C)CN1CCCCc2nc(C)c(C)cc21)NS(=O)(=O)c1ccc(C)cc1 (stereo partly specified) -0.327, C=CC[C@@H]1C=C[C@H](Oc2ccc(C)cc2)[C@@H](COC(=O)NCc2cccc3ccccc23)O1 -0.901, CCOC(=O)[C@H](Cc1ccccc1)NC(=O)CCC1CC(OC(=O)NCc2ccc3c(c2)OCO3)CC2(CCCC(COC(=O)NCCOC)O2)O1 (stereo partly specified) -3.78, CC(C)=CCCC(C)=CCON=C1C[C@@H](O)[C@@H](O)[C@@H]2[C@@H]3C(=O)N([C@@H](C)c4ccccc4)C(=O)[C@@H]3CC[C@@H]12 -1.3, CC(C)(C)N1C(=O)[C@H]2[C@H]3[C@H](O)[C@H](O)CC(=NNC(=O)OCc4ccccc4)[C@@H]3CC[C@H]2C1=O 0.408, CCOC(=O)CCN1C(=O)[C@H]2[C@H]3[C@H](O)[C@H](O)CC(=NNC(=O)OCc4ccccc4)[C@H]3CC[C@H]2C1=O -3.59, CO[C@@H]1COC(=O)[C@H](CCSC)NC(=O)CC=C[C@@H](C)COC(=O)[C@@H]2CCCN2C(=O)CC=C[C@H]1C 0.213, CCOC(=O)NN=C1C[C@@H](O)[C@@H](O)[C@@H]2[C@@H]3C(=O)N(C[C@@H]4CCCO4)C(=O)[C@@H]3CC[C@H]12 0.0129, C#CCCCON=C1C[C@@H](O)[C@@H](O)[C@@H]2[C@@H]3C(=O)N(C4CCCCC4)C(=O)[C@@H]3CC[C@@H]12 -4.64
